PubChem BioAssay (NCI)
This is part of a sample that, as a whole, favours compounds with a hit. Of some 83,000 tested, about 20% had one in any assay.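 Treatment: one concentration, 48 hours, 96-well format. Scoring: percent growth, with anything below 10 considered active.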 The source made the active and inactive calls.

Assays:
Test in all cases: NCI-60 one-dose screen, 48 h (100 = growth as untreated, 0 = no growth, -100 = all killed)
Conditions in all cases: 10 µM unless noted
SK-MEL-2 melanoma = tested on: SK-MEL-2 melanoma
EKVX NSCLC = tested on: EKVX NSCLC
SN12C renal = tested on: SN12C renal
UO-31 renal = tested on: UO-31 renal
TK-10 renal = tested on: TK-10 renal
ACHN renal = tested on: ACHN renal
A498 renal = tested on: A498 renal
CCRF-CEM leukemia = tested on: CCRF-CEM leukemia
MOLT-4 leukemia = tested on: MOLT-4 leukemia
SR leukemia = tested on: SR leukemia

Measured: growth

CCCn1c(N)c(C(N)=O)sc1=S
inactive: SK-MEL-2 melanoma 93.3% | EKVX NSCLC 116% | SN12C renal 93.8% | UO-31 renal 79.2% | TK-10 renal 130% | ACHN renal 93.9% | A498 renal 98.5% | CCRF-CEM leukemia 108% | MOLT-4 leukemia 97% | SR leukemia 66.6%

C=C(C)[C@@H]1CC[C@]2(C(=O)O)CC[C@]3(C)[C@H](CC[C@@H]4[C@@]5(C)C[C@@H](CC#Cc6ccc(Cl)cc6)C(=O)C(C)(C)[C@@H]5CC[C@]43C)[C@@H]12
inactive: EKVX NSCLC 40% | SN12C renal 27.8% | UO-31 renal 60.5% | TK-10 renal 59.7% | ACHN renal 48.2% | CCRF-CEM leukemia 27.9% | MOLT-4 leukemia 26.7% | SR leukemia 49.9%
active: SK-MEL-2 melanoma -18.9% | A498 renal -15.1%

O=C(CCc1nnc2sc(OCc3ccccc3)nn12)c1nc2ccc([N+](=O)[O-])cc2[nH]1
inactive: SK-MEL-2 melanoma 95.6% | EKVX NSCLC 89.3% | SN12C renal 106% | UO-31 renal 67.2% | TK-10 renal 131% | ACHN renal 97% | A498 renal 111% | CCRF-CEM leukemia 104% | MOLT-4 leukemia 95.4% | SR leukemia 84.1%

CCCCC1=c2c([nH]c3ccc(OC)cc23)=NC2C=CC=NC12 (stereo not given)
inactive: SK-MEL-2 melanoma 110% | EKVX NSCLC 84.3% | SN12C renal 88.5% | UO-31 renal 75% | TK-10 renal 115% | ACHN renal 91.2% | A498 renal 94.9% | CCRF-CEM leukemia 91.5% | MOLT-4 leukemia 69.5% | SR leukemia 45%

COc1ccc2oc(=O)cc(-c3c(C#N)c(N)n4nc(N)c(C#N)c4c3C#N)c2c1
inactive: SK-MEL-2 melanoma 91.7% | EKVX NSCLC 100% | SN12C renal 103% | UO-31 renal 94.4% | TK-10 renal 90.4% | ACHN renal 101% | A498 renal 113% | CCRF-CEM leukemia 106% | MOLT-4 leukemia 86% | SR leukemia 115%

CCC1=C[C@H]2CN(CCc3c([nH]c4ccccc34)[C@@](C(=O)OC)(c3cc4c(cc3OC)N(C)[C@H]3[C@@](O)(C(=O)OC)[C@H](OC(C)=O)[C@]5(CC)[C@@H]6C[C@@H]6CN6CC[C@]43[C@@H]65)C2)C1
inactive: SK-MEL-2 melanoma 13.2% | EKVX NSCLC 35.5% | SN12C renal 30.1% | UO-31 renal 14.7% | TK-10 renal 28.9% | ACHN renal 19.1%
active: A498 renal -15.2% | CCRF-CEM leukemia -5.97% | MOLT-4 leukemia 4.19% | SR leukemia -9.46%

Nc1c(C(=O)Nc2ccccn2)sc2nc3c(cc12)CCCC3
inactive: SK-MEL-2 melanoma 35.1% | EKVX NSCLC 55.2% | SN12C renal 50.1% | UO-31 renal 61.6% | TK-10 renal 97.5% | ACHN renal 69.8% | A498 renal 48.3% | CCRF-CEM leukemia 36.9% | MOLT-4 leukemia 29.8%
active: SR leukemia 9.84%

COc1cc2nc3c(=O)n(-c4ccc(C#N)cc4)cnn3c(=O)c2cc1OC
inactive: SK-MEL-2 melanoma 94.4% | EKVX NSCLC 93.9% | SN12C renal 99% | UO-31 renal 83.6% | TK-10 renal 104% | ACHN renal 100% | A498 renal 113% | CCRF-CEM leukemia 143% | MOLT-4 leukemia 91.3% | SR leukemia 94.1%

O=c1cc(/C=N\Nc2nc(-c3ccc(Cl)cc3Cl)cs2)c2cc(Cl)ccc2o1
inactive: SK-MEL-2 melanoma 92.9% | EKVX NSCLC 79.3% | SN12C renal 95% | UO-31 renal 70.4% | TK-10 renal 120% | ACHN renal 97.7% | A498 renal 101% | CCRF-CEM leukemia 97.3% | MOLT-4 leukemia 98.1% | SR leukemia 80.7%

N#CC1C(c2ccc(Cl)cc2)=Nc2c(c(-c3ccccc3)nn2-c2ccccc2)C12C(=O)Nc1ccc(Cl)cc12 (stereo not given)
inactive: SK-MEL-2 melanoma 71.3% | EKVX NSCLC 40.1% | SN12C renal 60.2% | UO-31 renal 22.6% | TK-10 renal 47.8% | ACHN renal 36.6% | A498 renal 60.3% | CCRF-CEM leukemia 19.2% | MOLT-4 leukemia 15.3% | SR leukemia 36.5%

COc1ccc2c(c1)/C(=C1\S/C(=N/c3nnc(C)s3)NC1=O)C(=O)N2Cc1ccc(Cl)cc1
inactive: SK-MEL-2 melanoma 43.4% | EKVX NSCLC 38.8% | SN12C renal 51.6% | UO-31 renal 57.7% | TK-10 renal 58.4% | ACHN renal 55.3% | CCRF-CEM leukemia 31.7% | MOLT-4 leukemia 24.6% | SR leukemia 55.7%
active: A498 renal -4.96%

COC(=O)c1ccc(NC(=O)CSc2nc(-c3ccc(F)cc3)nc3ccccc23)cc1
inactive: SK-MEL-2 melanoma 99.8% | EKVX NSCLC 91.4% | SN12C renal 79.3% | UO-31 renal 82.3% | TK-10 renal 113% | ACHN renal 97.4% | A498 renal 99.6% | CCRF-CEM leukemia 85.7% | MOLT-4 leukemia 89% | SR leukemia 78%

CC(=O)c1c(OCC#N)ccc2c(C)cc(=O)oc12
inactive: SK-MEL-2 melanoma 95.6% | EKVX NSCLC 105% | SN12C renal 102% | UO-31 renal 114% | TK-10 renal 118% | ACHN renal 99.8% | A498 renal 101% | CCRF-CEM leukemia 105% | MOLT-4 leukemia 101% | SR leukemia 87.1%

Cc1ccc(SC2c3ccc(C)cc3Oc3nc(N)c(C#N)c(N)c32)cc1 (stereo not given)
active: CCRF-CEM leukemia 7.82% | MOLT-4 leukemia 7.29% | SR leukemia -11.8%
inactive: SK-MEL-2 melanoma 65.3% | EKVX NSCLC 59.8% | SN12C renal 79.9% | UO-31 renal 48.5% | TK-10 renal 69.3% | ACHN renal 68.1% | A498 renal 106%

Cc1nnc(/N=C2\NC(=O)/C(=C/c3ccsc3)S2)s1
inactive: SK-MEL-2 melanoma 95.5% | EKVX NSCLC 93.6% | SN12C renal 99.7% | UO-31 renal 81.2% | TK-10 renal 96.7% | ACHN renal 106% | A498 renal 87.7% | CCRF-CEM leukemia 95.1% | MOLT-4 leukemia 95% | SR leukemia 103%

CN(C)c1ccc(-c2ccc3[nH]c(=O)nc(-c4ccc(F)cc4)c3c2)cn1
inactive: SK-MEL-2 melanoma 30.8% | EKVX NSCLC 55.9% | SN12C renal 45.3% | UO-31 renal 52.9% | TK-10 renal 73.7% | ACHN renal 52.3% | A498 renal 18.5% | CCRF-CEM leukemia 12% | MOLT-4 leukemia 28.1% | SR leukemia 18.3%

O=c1c2ccccc2n(CC(O)CN2CCCC2)c2c(Br)cccc12 (stereo not given)
inactive: SK-MEL-2 melanoma 112% | EKVX NSCLC 99.1% | SN12C renal 109% | UO-31 renal 89.1% | TK-10 renal 106% | ACHN renal 108% | A498 renal 71.8% | CCRF-CEM leukemia 82.3% | MOLT-4 leukemia 104% | SR leukemia 77%
